These results are taken from PubChem BioAssay.

The test system of experiment [1] is XIP peptide (Xip251-270) binding. Nature of the experiment: XIP fragment 251-270 binding compounds – biochemical, small-molecule microarray, fluorescence 635/667 nm, 0.1 µg/mL protein, primary screen (AID 1182). The note with it: fluorescent protein binding, 635 nm, higher = more signal, called active from +8 up or from −8 down.
The next experiment has as its system XIP peptide (Xip251-270). Nature of the experiment: compounds binding XIP fragment 251-270 – biochemical, small-molecule microarray, fluorescence 635/667 nm, 0.5 µg/mL protein, primary screen (AID 1183). The note with it: fluorescence 635 nm, higher = more signal.
Experiment [2] in a line: blood-stage malaria parasite viability loss – strain 3D7, DAPI fluorescence, 100 nL, primary screen (AID 1184).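 Note: parasites grown inside human red blood cells in medium with human serum.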 The note with it: P. falciparum 3D7 growth, 3 d, higher = more signal.
Experiment [3] addresses Homeobox protein Hox-A13 (Mus musculus) (UniProt Q62424). Nature of the experiment: disruptors of Hoxa13 oligonucleotide interaction – biochemical, fluorescence polarization, labeled oligonucleotide, primary screen (AID 1185). The note with it: Hoxa13:DNA binding, 15 min, higher = more signal, called active from +8 up or from −8 down.
Experiment [4] is described as follows: blockers of DNA damage checkpoint Chk1 activation – imaging, HeLa, hydroxyurea, phospho-Chk1 antibody, percent positive cells, primary screen (AID 1186). Particulars: hydroxyurea-induced phospho-Chk1 immunofluorescence imaging, higher = more signal.
Experiment [5] in a line: blockers of DNA damage checkpoint Chk1 activation – imaging, HeLa, hydroxyurea, phospho-Chk1 nuclear intensity, primary screen (AID 1187). Particulars: hydroxyurea-induced phospho-Chk1 immunofluorescence imaging, higher = more signal.

Active and inactive are the calls of the source. Unless noted, the rule behind the calls is not given here.

Homeobox protein Hox-A13 (Mus musculus), sequence (Q62424 whole entry, looked up): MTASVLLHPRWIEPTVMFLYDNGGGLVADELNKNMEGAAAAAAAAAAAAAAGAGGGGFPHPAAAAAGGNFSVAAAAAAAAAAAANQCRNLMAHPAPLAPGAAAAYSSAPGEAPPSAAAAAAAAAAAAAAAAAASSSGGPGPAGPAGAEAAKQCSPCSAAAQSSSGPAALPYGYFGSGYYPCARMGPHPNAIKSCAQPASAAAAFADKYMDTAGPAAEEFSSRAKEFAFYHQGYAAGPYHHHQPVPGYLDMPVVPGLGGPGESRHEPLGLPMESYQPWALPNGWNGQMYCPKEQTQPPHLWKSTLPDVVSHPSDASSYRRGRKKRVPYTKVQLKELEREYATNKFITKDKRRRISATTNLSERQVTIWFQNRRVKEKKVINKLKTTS

With `CCOC(=O)C1=CCC(c2ccccc2)N(S(=O)(=O)CC[Si](C)(C)C)C1` (stereo unspecified), the composite z-score was -0.0447 (inactive) in experiment [1] and 0.113 in the experiment on XIP peptide (Xip251-270). The z-score is -0.391 in experiment [2], -2.31 (inactive) in experiment [3], -0.262 (inactive) in experiment [4] and 0.0088 (inactive) in experiment [5].
Regarding `COc1cc2c(cc1OC)CN(C(=O)[C@H]1[C@@H]3C(=O)O[C@@H](c4ccccc4)[C@@H](c4ccccc4)N3[C@@H](c3ccc(O)cc3)[C@]13C(=O)Nc1ccc(C#CCNC(N)=O)cc13)CC2`, the composite z-score in experiment [1] was -0.564 (inactive); in the experiment with XIP peptide (Xip251-270) it was 0.497. Moreover, the z-score in experiment [2] was -0.599; in experiment [3], -1.24 (inactive); in experiment [4], -0.192 (inactive); in experiment [5] it was -0.245 (inactive).
For the compound `CC1CC/C=C\[C@H]2OC34C=CCN(C(C)(C)C)C(=O)[C@H]3N(CCCCCCO)C(=O)[C@@H]4C2C(=O)O1` (stereo partly specified), the results for the composite z-score (in experiment [1]; in the experiment with XIP peptide (Xip251-270)) were 1.87 (inactive) and -0.512, respectively. Moreover, the z-score in experiment [2] is 0.621; in experiment [3], -4.21 (inactive); in experiment [4], -0.82 (inactive); in experiment [5], 0.193 (inactive).
For the compound `C=CC[C@@]1(C(=O)NCc2ccccc2)N=C(c2ccc(OCCCO)cc2)O[C@@H]1c1ccccc1N=[N+]=[N-]`, the results for the composite z-score (in experiment [1]; with XIP peptide (Xip251-270)) were 0.0885 (inactive) and 0.764, respectively. Further, the z-score is -1.92 in experiment [2], -1.72 (inactive) in experiment [3], -0.334 (inactive) in experiment [4] and -0.183 (inactive) in experiment [5].
`C=CCNC(=O)[C@H]1[C@@H]2C(=O)O[C@@H](c3ccccc3)[C@@H](c3ccccc3)N2[C@@H](c2ccc(OCCO)cc2)[C@]12C(=O)Nc1ccc(C#CC3=CCCCC3)cc12`: the composite z-score is 0.116 (inactive) in experiment [1] and 0.731 with XIP peptide (Xip251-270). The z-score is -1.19 in experiment [2], 3.25 (inactive) in experiment [3], 0.151 (inactive) in experiment [4] and 0.359 (inactive) in experiment [5].
For `C=C(CCCC)C(=O)CC[C@H](OC(C)=O)c1cccc(OCCO)c1`, the composite z-score in experiment [1] is 0.162 (inactive); in the experiment on XIP peptide (Xip251-270) it was -0.0976. Also, the z-score was -1.98 in experiment [2], -5.04 (inactive) in experiment [3], -0.0717 (inactive) in experiment [4] and -0.148 (inactive) in experiment [5].
With `C=C(CCCC)C(=O)CC[C@@H](OC(=O)c1cccnc1)c1ccc(CO)o1`, the composite z-score in experiment [1] was 0.67 (inactive); with XIP peptide (Xip251-270) it was 0.561. Besides, the z-score in experiment [2] is -0.46; in experiment [3], -4.35 (inactive); in experiment [4] it was 0.575 (inactive); in experiment [5] it was -0.023 (inactive).
For `COC(=O)C(CC#Cc1ccc2c(c1)[C@]1(C(=O)N2)[C@H](C(=O)O)[C@H]2C(=O)O[C@H](c3ccccc3)[C@H](c3ccccc3)N2[C@@H]1c1ccc(O)cc1)C(=O)OC`, the figures for the composite z-score (in experiment [1]; in the experiment with XIP peptide (Xip251-270)) were 0.12 (inactive) and 0.713, respectively. In addition, the z-score is 0.49 in experiment [2], -6.07 (inactive) in experiment [3], -0.287 (inactive) in experiment [4] and -0.507 (inactive) in experiment [5].
For `CS(=O)(=O)CCOC(=O)C1=CC(CCCO)=CC(c2ccc(CN3CCCC3)cc2)N(Cc2cc3c(cc2Br)OCO3)C=C1C(=O)OCCS(C)(=O)=O` (stereo unspecified), the composite z-score in experiment [1] was 0.597 (inactive); in the experiment on XIP peptide (Xip251-270), 0.732. In addition, the z-score in experiment [2] is -2.66; in experiment [3], -0.776 (inactive); in experiment [4], -1.45 (inactive); in experiment [5], -0.549 (inactive).
For `[N-]=[N+]=NCc1ccccc1C[C@]1(C(=O)N2CCOCC2)N=C(c2ccc(OCCCO)cc2)O[C@H]1c1ccccc1N=[N+]=[N-]`, the composite z-score is 0.141 (inactive) in experiment [1] and 0.229 with XIP peptide (Xip251-270). The z-score is -2.6 in experiment [2], -2.96 (inactive) in experiment [3], -0.551 (inactive) in experiment [4] and -0.635 (inactive) in experiment [5].
On to `C=CC[C@]12N=C(c3ccc(OCCCO)cc3)O[C@H]1c1ccccc1N(Cc1ccccc1)C2=O`, for which the values for the composite z-score (in experiment [1]; in the experiment on XIP peptide (Xip251-270)) were 0.0479 (inactive) and 0.586, respectively. In addition, the z-score in experiment [2] is -2.17; in experiment [3], 0.196 (inactive); in experiment [4] it was -0.241 (inactive); in experiment [5], -0.197 (inactive).
`COCCOC(=O)N1C(=O)[C@@]2(c3cc(C#Cc4ccc(OC)cc4)ccc31)[C@H](c1ccc(O)cc1)N1[C@H](c3ccccc3)[C@H](c3ccccc3)OC(=O)[C@H]1[C@@H]2C(=O)NC[C@H](O)c1ccccc1`: the composite z-score in experiment [1] was 0.27 (inactive); with XIP peptide (Xip251-270), 0.77. Also, the z-score in experiment [2] was -1.66; in experiment [3], -0.934 (inactive); in experiment [4], -0.192 (inactive); in experiment [5], 0.249 (inactive).
Take `COCCCNC(=O)C1N=C(c2ccc(OCCCO)cc2)N(c2ccccc2)O1` (stereo unspecified): the composite z-score is 1.84 (inactive) in experiment [1] and 0.779 in the experiment on XIP peptide (Xip251-270). For the same compound, the z-score in experiment [2] was -0.572; in experiment [3], -2.25 (inactive); in experiment [4], -0.0836 (inactive); in experiment [5], 0.164 (inactive).
On to `O=C1NC(=O)C2C1C=CC(C(O)C(c1ccccc1)c1ccccc1)N2Nc1ccc(Cl)cc1Cl` (stereo unspecified), for which the composite z-score is 0.69 (inactive) in experiment [1] and -0.0049 in the experiment with XIP peptide (Xip251-270). Besides, the z-score in experiment [2] is -0.289; in experiment [3] it was -4.15 (inactive); in experiment [4], 0.735 (inactive); in experiment [5], 0.889 (inactive).
Take `COc1ccc([C@H]2C[C@H]3C(Br)=C[C@@H]2C(=O)[C@]32CO2)cc1`: the composite z-score in experiment [1] was -0.244 (inactive); in the experiment with XIP peptide (Xip251-270), -0.22. Further, the z-score in experiment [2] is -0.518; in experiment [3], -0.444 (inactive); in experiment [4] it was 0.0297 (inactive); in experiment [5], -0.237 (inactive).
As to `CC(C)C[C@@H]1NC(=O)[C@@H]2C[C@H](C(=O)NCCCCCN)[C@H](c3cccc(OCCO)c3)N2C1=O`, the composite z-score in experiment [1] was 0.0825 (inactive); with XIP peptide (Xip251-270) it was 0.758. Also, the z-score is -0.0757 in experiment [2], -3.34 (inactive) in experiment [3], -0.356 (inactive) in experiment [4] and -0.49 (inactive) in experiment [5].
